# Rows were chosen to be rich in hits. Some 3.4% of all compounds tested hit in one or more screens of this group.
# MITF primary – blocks human microphthalmia-associated transcription factor. AlphaScreen MITF homodimerization, bead proximity signal. inhibition, % at 2.6 µM. 650,000 compounds, 0.91% hits; in the data active = inhibition above about 50%;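 also: 0% = vehicle wells with protein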
# Target sequence (O75030 whole entry, looked up): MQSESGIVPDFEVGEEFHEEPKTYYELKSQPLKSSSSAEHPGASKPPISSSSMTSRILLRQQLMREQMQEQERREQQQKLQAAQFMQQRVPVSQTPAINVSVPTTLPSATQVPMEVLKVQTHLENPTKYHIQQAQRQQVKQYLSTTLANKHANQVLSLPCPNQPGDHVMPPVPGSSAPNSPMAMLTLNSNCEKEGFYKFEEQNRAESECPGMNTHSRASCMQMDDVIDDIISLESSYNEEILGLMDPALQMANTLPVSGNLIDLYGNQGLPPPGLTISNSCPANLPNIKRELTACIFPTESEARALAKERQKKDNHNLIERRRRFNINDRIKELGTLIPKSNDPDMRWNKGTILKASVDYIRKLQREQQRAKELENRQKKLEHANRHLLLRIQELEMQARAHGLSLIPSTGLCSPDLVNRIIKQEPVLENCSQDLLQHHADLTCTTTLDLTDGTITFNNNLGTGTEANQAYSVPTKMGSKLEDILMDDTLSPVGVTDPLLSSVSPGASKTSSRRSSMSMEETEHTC
# TEAD-YAP block – TEAD-YAP interaction inhibition | HEK-TIYL cells, TEAD-Gal4/YAP UAS-luciferase luminescence | inhibition, % at 9.12 µM | 640,000 compounds, 1.4% hits; in the data active = inhibition above about 32%;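 also: 0% = median of test compound wells and 100% = reference inhibitor wells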
# GPR151 activ – human GPR151 activation. Q8TDV0. PathHunter beta-arrestin GPR151 cells, luminescence. 650,000 compounds, 1% hits. activation, % at 11.2 µM; in the data active = activation above about 4.9%;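 also: 0% = median of compound wells and 100% = cells with positive control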
# FBW7 activator – activators of human E3 ligase FBW7 | AlphaScreen FBW7–phospho-cyclin E peptide binding, activator screen | 650,000 compounds, 0.13% hits | normalized activity (activation), % at 26.1 µM | AID 1259310 | Q969H0; in the data active = normalized activity above about 1.9%;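 also: purified mutant Fbw7 with reduced substrate affinity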
# * marks the source's active call; other numbers are inactive results; . = not tested or not shown.
SMILES,MITF primary,TEAD-YAP block,GPR151 activ,FBW7 activator
O=C(COc1ccccc1-c1ccccc1)N/N=C/c1ccncc1,15,52*,-2,1
COc1ccc2c(c1)C(=O)c1cc(OC)ccc1-2,11,-13,-1,0
CCOC(CNC(=O)c1nnc(Cc2ccc3c(c2)OCO3)o1)OCC,5,0,1,0
COc1ccc(-n2ncc3c(Nc4cc(C)ccc4C)ncnc32)cc1,-1,40*,-2,0
COc1ccc(Cl)cc1NC(=O)CN(C)S(=O)(=O)c1ccc(Br)cc1,10,1,0,0
COc1ccc(C(=O)COc2ccc3ccccc3c2)c(OC)c1,15,-7,0,0
CC(=O)c1cccc(NC(=O)CN(c2ccccc2)S(C)(=O)=O)c1,-19,8,-1,1.9*
O=C(NCCCn1ccnc1)c1ccc(C#Cc2ccccc2)o1,4,35*,2,0
CCNc1nc(NCc2cccnc2)c2[nH]cnc2n1,18,-4,-1,0
S=c1[nH]nc(-c2cccnc2)n1/N=C/c1ccccc1Br,5,0,2,0
CCOc1cc(/C=C2\C(=O)N(c3ccc4ccccc4c3)N=C2C)ccc1OCC(=O)O,17,-11,-1,0
CC(C)n1cnc2c(NCc3nc4ccccc4[nH]3)nc(Nc3cnccn3)nc21,4,78*,0,0
COC(=O)c1ccc2c(c1)C1C=CCC1C(c1ccc(C(=O)O)cc1)N2 (configuration not stated),70*,7,-1,-1
C#C[C@]1(O)CC[C@H]2[C@@H]3CCc4cc(O)ccc4[C@H]3CC[C@@]21C,-5,.,2,0
COCCCNc1nccn2c(-c3cccc(NC(C)=O)c3)cnc12,17,90*,-5,0
Cc1ccc(OCc2nn3c(-c4ccc(F)cc4)nnc3s2)cc1,-5,-8,2,0
C/C(=N\N=C(N)N)c1ccc(N2CCOCC2)cc1,-6,52*,0,0
Cc1ccc(-c2nn(CN3CCCc4ccccc43)c(=S)n2-c2ccccc2)cc1,14,49*,1,0
COC(=O)c1cc(C(=O)N2CCN(c3ccccc3OC)CC2)cc([N+](=O)[O-])c1,-11,64*,2,0
NC(=O)N1CCN(c2ccc(Cl)cc2[N+](=O)[O-])CC1,7,12,0,0
O=C(CCc1c[nH]c2ccccc12)Nn1c(SCC(=O)c2ccc(Cl)cc2)nc2ccccc2c1=O,13,-8,-1,0
O=C(c1ccccc1F)N1CCN(Cc2ccccc2Cl)CC1,48,-9,-1,0
c1ccc(CCSc2nnnn2-c2ccccc2)cc1,1,-47,0,0
CCOc1ccccc1C(=O)Nc1ccccc1C(=O)OC,-9,53*,2,0
CC(=O)Nc1ccc2nc(-c3cc(C)ccc3C)[nH]c2c1,16,46*,-1,1
SMILES,MITF primary,TEAD-YAP block,GPR151 activ,FBW7 activator
COc1cc(OC)c(OC)cc1CN1CCN(Cc2ccccc2Br)CC1,40,3,-1,-1
O=C(NCCOc1ccccc1)c1cccc(Nc2ccncc2)n1,-8,-8,1,0
COc1ccc(NC(c2cccnc2)c2ccc3cccnc3c2O)cc1 (configuration not stated),59*,1,0,-2
COc1ccccc1CNc1nc(C)nc2sc(C)cc12,1,48*,2,0
Cc1ccc(-c2nn(CC(=O)N3CCOCC3)c(=O)c3ccccc23)cc1,3,3,4,0
CCC(C)NC(=O)c1cn(C2CCCCC2)c(=O)c2c1c1ccccc1n2C (configuration not stated),14,4,1,2.3*
CC1=C(C(N)=O)C(c2ccc([N+](=O)[O-])cc2)n2nnnc2N1 (configuration not stated),-12,5,-1,0
O=C(Nc1cc(-c2ccccc2Oc2ccccc2F)ccn1)C1CCOC1 (configuration not stated),1,37*,0,0
Nn1cnnc1N/N=C/c1ccc(O)c(O)c1,88*,-5,-1,-1
Cc1csc(-c2cnn3c(N4CCN(C)CC4)ccnc23)c1,-13,32*,-1,0
c1cnc2c(CN3CCc4nncn4CC3)cccc2c1,-12,10,-1,0
CCc1c(C)sc(NC(=O)C2C3C=CC(C3)C2C(=O)O)c1C(=O)OC(C)C (configuration not stated),-4,64*,1,0
O=C(O)c1ccc(C2Nc3ccc([N+](=O)[O-])cc3C3C=CCC32)cc1 (configuration not stated),76*,-11,0,-2
CC(=O)Nc1ccccc1/C=C/c1ccc2cccc(OC(C)=O)c2n1,1,-1,1,0
CN(C)c1ccc(C(=O)Nc2ccccc2C(N)=O)cc1,-18,52*,-5,0
Cc1cccc(Nc2ccc([N+](=O)[O-])cc2S(N)(=O)=O)c1,9,36*,-2,0
O=C1C2=C(Nc3[nH]c(=O)[nH]c(=O)c3C2c2ccc(Cl)cc2)c2ccccc21 (configuration not stated),26,42*,0,0
Fc1ccc(-c2nnc3sc(CN4CCc5ccccc5C4)cn23)cc1,15,1,0,0
CCCc1oc2ccc(NS(=O)(=O)c3ccc(Br)cc3)cc2c1C(=O)OCC,-12,42*,0,0
O=C(CCl)NC1(C(F)(F)F)Oc2ccccc2O1,6,-2,0,0
O=C(N/N=C/c1ccccc1Cl)c1cncc(Br)c1,-3,-4,-2,0
O=Cc1cccc(-c2ccc(N3CCOCC3)nc2)c1,7,47*,-3,0
COc1cc(OC)cc(C(=O)N2CCN(Cc3ccc(OC)c(OC)c3)CC2)c1,35,3,1,0
Oc1ccc(CCNc2nc(Nc3ccccn3)nc3c2ncn3-c2ccccc2)cc1,-9,34*,1,0
O=C(N/N=C/c1ccc(O)cc1O)c1ccc[n+]([O-])c1,73*,-8,-1,-1
SMILES,MITF primary,TEAD-YAP block,GPR151 activ,FBW7 activator
NC(=O)c1ccc(-c2nc(NCCN3CCOCC3)c3ncn(-c4ccsc4)c3n2)cc1,21,33*,1,0
O=C(O)c1ccc(NCCSCc2ccccc2)c([N+](=O)[O-])c1,-5,35*,0,0
CC(=O)c1c(C)[nH]c(C(=O)N2CCN(c3cccc(Cl)c3)CC2)c1C,8,52*,1,0
COc1ccccc1OCCOc1ccc(C=O)cc1,6,-2,-1,0
COCCNCCCOc1c(Cl)cc(C)cc1Br,27,6,3,0
O=C(CN(c1cc(Cl)cc(Cl)c1)S(=O)(=O)c1ccccc1)N1CCOCC1,1,-4,1,0
CN(C)C1=C/C(=N/S(=O)(=O)c2ccccc2)c2ccccc2C1=O,59*,90*,2,0
COc1ccc(NC(=O)c2scc3c2CCCC3)cc1,-10,40*,-6,0
COc1ccc(N2CC(=O)Nc3ccccc3S2(=O)=O)cc1,12,-10,2,0

# Bioassay records deposited in PubChem BioAssay by The Scripps Research Institute Molecular Screening Center.
